How the values were obtained:
Assay in all cases: PBM binding z-score (relative to random genomic background probes); higher = stronger binding; sequences stand for … in GC…GCGATTGACAGCGTAGAATGAAGG
[1] = system: PPARg:RXRa DBDmut IVT, anti-RXR (DBD mutation: RXRa K156A/R161A, NR concentration 270 nM, RXRa partner concentration 90 nM)
Method in brief: (§1)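 Regression normalization was applied to scanned fluorescence from custom Agilent 4×180K protein-binding microarrays. Before scanning, arrays were incubated 1 h with ligand-free nuclear receptor dimers, and binding was detected with antibodies against each partner (one per run). Binding z-scores use the random background probes as reference.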

[2] = system: PPARg:RXRa IVT, anti-PPARg (NR concentration 270 nM, RXRa partner concentration 90 nM)
Method in brief: as §1

[3] = system: PPARg DBDmut:RXRa IVT, anti-PPARg (DBD mutation: PPARg1 K132A/R137A, NR concentration 270 nM, RXRa partner concentration 90 nM)
Method in brief: as §1

[4] = system: PPARg DBDmut IVT, anti-PPARg (DBD mutation: PPARg1 K132A/R137A, NR concentration 270 nM)
Method in brief: as §1

[5] = system: PPARg homodimer (NR concentration 180 nM)
Method in brief: as §1

[6] = system: PXR:RXRa (NR concentration 270 nM, RXRa partner concentration 90 nM)
Method in brief: as §1

[7] = system: PXR homodimer (NR concentration 270 nM)
Method in brief: as §1

[8] = system: RARa:RXR (NR concentration 270 nM, RXRa partner concentration 90 nM)
Method in brief: as §1

[9] = system: RARa homodimer (NR concentration 270 nM)
Method in brief: as §1

[10] = system: RARb:RXRa (NR concentration 270 nM, RXRa partner concentration 90 nM)
Method in brief: as §1

[11] = system: RARb homodimer (NR concentration 270 nM)
Method in brief: as §1

[12] = system: RARg:RXRa (NR concentration 270 nM, RXRa partner concentration 90 nM)
Method in brief: as §1

[13] = system: RARg homodimer (NR concentration 270 nM)
Method in brief: as §1

[14] = system: RXRa DBDmut IVT, anti-RXR (DBD mutation: RXRa K156A/R161A, NR concentration 90 nM)
Method in brief: as §1

[15] = system: RXRa homodimer (NR concentration 180 nM)
Method in brief: as §1

[16] = system: THRa:RXRa (NR concentration 90 nM, RXRa partner concentration 90 nM)
Method in brief: as §1

[17] = system: THRa homodimer (NR concentration 90 nM)
Method in brief: as §1

[18] = system: VDR homodimer (NR concentration 270 nM)
Method in brief: as §1

Sequence	PBM binding z-score [1]	PBM binding z-score [2]	PBM binding z-score [3]	PBM binding z-score [4]	PBM binding z-score [5]	PBM binding z-score [6]	PBM binding z-score [7]	PBM binding z-score [8]	PBM binding z-score [9]	PBM binding z-score [10]	PBM binding z-score [11]	PBM binding z-score [12]	PBM binding z-score [13]	PBM binding z-score [14]	PBM binding z-score [15]	PBM binding z-score [16]	PBM binding z-score [17]	PBM binding z-score [18]
ATCTCTAGGTAGAGATAGTTCAGTGAATGCAAAT	-0.289	0.0847	0.624	0.987	0.293	0.338	0.253	0.641	0.194	0.242	0.368	0.166	0.357	-0.163	0.115	0.148	-0.22	0.338
ATCTCTAGGTAAAGTTCAGTTAAAGATCGATAGA	2.25	2.63	1.03	0.905	2.02	2.33	1.72	1.81	1.83	2.78	2.73	1.65	2.5	1.68	1.5	1.47	0.842	2.04
CCTCCAAGGTCAGCAGGTCAGTGAAAGCGACGTG	2.44	3.16	-0.182	-1.13	2.56	3.13	0.806	4.32	0.668	5.41	4.97	6.12	6.45	2.04	4.21	3.74	2.14	1.55
TCTGCTAGGTCAAAGATGGTCAGCTAATCTGCTA	4.67	3.96	0.246	0.394	0.4	1.59	-0.802	2.44	-0.95	3.83	3.04	3.65	4.3	1.31	2.65	3.05	0.196	-0.234
CGAACTAGGTTATCCAGGACAGTGAATACATTGA	6.42	5.96	0.89	0.666	0.877	0.173	0.527	0.654	0.298	0.828	0.559	0.544	1.04	0.958	0.343	2.45	1.19	0.455
ATCTCAAGGTAAAGTTCAGTGAAAGATCGATAGA	0.17	1.36	1.42	1.27	1.71	2.26	2.1	1.78	1.65	2.97	2.72	2.43	2.96	1.69	1.76	1.78	0.667	2.24
ATATGTAAGTTAGCTGGGGTCATTCAGACTAGGC	0.965	1.4	0.49	0.596	1.64	5.82	6.58	5.31	0.998	2.47	3.29	3.58	2.19	1.95	5.13	4.31	3.21	4.9

From the supplement of paper PMC6555819
